This is an account of results in the supplement of paper PMC6555819.

What all share (test): PBM binding z-score (relative to random genomic background probes); higher = stronger binding; sequences stand for … in GC…GCGATTGACAGCGTAGAATGAAGG
Test [1] has as its system FXR:RXRa (NR concentration 270 nM, RXRa partner concentration 90 nM). The method, boiled down:
(§1)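 For binding z-scores, the reference was random background probes on custom Agilent 4×180K protein-binding microarrays. These arrays were incubated 1 h with ligand-free nuclear receptor dimers in PBS pH 7.4, 2% milk, 0.02% Triton X-100, 1 mM DTT, 0.2 mg/mL BSA and 0.4 mg/ml salmon testes DNA. Fluorescence was scanned after antibody detection of each partner (one per run) and regression-normalized.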

Test [2] has as its system LXRa:RXRa (NR concentration 270 nM, RXRa partner concentration 90 nM). The method, boiled down: as §1
In test [3] the test system is LXRa homodimer (NR concentration 270 nM). The method, boiled down:
as §1

Test [4] has as its system LXRb:RXRa (NR concentration 270 nM, RXRa partner concentration 90 nM). The method, boiled down: as §1
In test [5] the test system is LXRb homodimer (NR concentration 270 nM). The method, boiled down: as §1
The test system of test [6] is PPARa:RXRa (NR concentration 270 nM, RXRa partner concentration 90 nM). The method, boiled down:
as §1

For test [7], the system named is PPARg:RXRa (NR concentration 180 nM, RXRa partner concentration 90 nM). The method, boiled down:
as §1

In test [8] the test system is PPARg:RXRa 270nM:90nM, anti-RXR (NR concentration 270 nM, RXRa partner concentration 90 nM). The method, boiled down: as §1
Test [9] has as its system PPARg:RXRa 30nM:10nM, anti-RXR (NR concentration 30 nM, RXRa partner concentration 10 nM). The method, boiled down: as §1
In test [10] the test system is PPARg:RXRa 90nM:30nM, anti-RXR (NR concentration 90 nM, RXRa partner concentration 30 nM). The method, boiled down:
as §1

Test [11] concerns PPARg:RXRa DBDmut IVT, anti-RXR (DBD mutation: RXRa K156A/R161A, NR concentration 270 nM, RXRa partner concentration 90 nM). The method, boiled down: as §1
Test [12] has as its system PPARg:RXRa IVT, anti-PPARg (NR concentration 270 nM, RXRa partner concentration 90 nM). The method, boiled down: as §1
In test [13] the test system is PPARg DBDmut:RXRa IVT, anti-PPARg (DBD mutation: PPARg1 K132A/R137A, NR concentration 270 nM, RXRa partner concentration 90 nM). The method, boiled down:
as §1

Test [14] has as its system PPARg DBDmut IVT, anti-PPARg (DBD mutation: PPARg1 K132A/R137A, NR concentration 270 nM). The method, boiled down: as §1
For test [15], the system named is PPARg homodimer (NR concentration 180 nM). The method, boiled down: as §1
Test [16] has as its system PXR:RXRa (NR concentration 270 nM, RXRa partner concentration 90 nM). The method, boiled down: as §1
The test system of test [17] is PXR homodimer (NR concentration 270 nM). The method, boiled down: as §1
Test [18] relates to RARa:RXR (NR concentration 270 nM, RXRa partner concentration 90 nM). The method, boiled down:
as §1

The test system of test [19] is RARa homodimer (NR concentration 270 nM). The method, boiled down:
as §1

Test [20] deals with RARb:RXRa (NR concentration 270 nM, RXRa partner concentration 90 nM). The method, boiled down:
as §1

As to CGAACTAGGCCAAGGACAGTGAATCTCCGCACGC, the PBM binding z-score in [1] is -0.241; in [2], -0.713; in [3] it was -0.191; in test [4] it was -0.883; in test [5], -0.975; in test [6], 1.04. Further, the PBM binding z-score was 1.69 in [7]; 1.53 in test [8]; -0.0892 in test [9]; 0.672 in [10]; 6.24 in test [11]; 4.83 in test [12]. In addition, the PBM binding z-score was 0.31 in test [13]; -0.452 in test [14]; -0.431 in test [15]; -0.557 in test [16]; -0.632 in [17]; -0.45 in test [18]. For the same sequence, the PBM binding z-score in test [19] is -0.416; in test [20], 0.81.
With CGTCCAAGGTCAGCAGGTCGGTGAAAGCGACGTG, the PBM binding z-score is 5.28 in test [1]; 3.29 in test [2]; -0.232 in test [3]; 2.07 in [4]; -0.502 in [5]; 4.33 in [6]. The PBM binding z-score in [7] was determined as 2.97; in [8], 3.45; in test [9] it was 0.508; in test [10], 2.15; in [11] it was 2.81; in [12] it was 2.89. For the same sequence, the PBM binding z-score in [13] was -0.853; in test [14], -0.476; in test [15], 2.43; in test [16] it was 2.61; in test [17], -0.066; in test [18], 3.58. For the same sequence, the values for the PBM binding z-score in [19] and in test [20] were 0.0156 and 5.19, respectively.
With ATCGTAAGGTCGAGGTGAGTATAGAGAAAGGGAA, the PBM binding z-score was 2.64 in [1]; 1.91 in [2]; 0.0142 in test [3]; 1.68 in test [4]; 0.624 in test [5]; 3.02 in test [6]. In addition, the PBM binding z-score in [7] was 1.53; in [8], 1.72; in test [9], 0.505; in [10], 1.27; in test [11], -0.153; in test [12] it was 1.72. The PBM binding z-score in test [13] stood at 1.12; in [14], 1.14; in test [15], 1.07; in test [16] it was 1.68; in test [17], 0.189; in test [18], 2.17. Also, the PBM binding z-score came to 0.395 in test [19] and 3.22 in test [20].
In the case of CCAGACAGGTGAGAAGGTAACTCAACCTCGATTA, the PBM binding z-score is -0.191 in test [1]; 0.167 in test [2]; 0.188 in test [3]; 0.347 in [4]; -0.388 in [5]; 0.894 in [6]. Besides, the PBM binding z-score in test [7] worked out at 0.669; in test [8], 0.515; in test [9], 0.064; in test [10], 0.437; in test [11], 1.22; in [12] it was 0.742. Besides, the PBM binding z-score in [13] was 0.229; in [14] it was -0.571; in [15], 1.06; in test [16], 0.207; in test [17], 0.428; in test [18] it was 0.706. The PBM binding z-score in test [19] was found to be 0.916; in test [20], 0.619.
Turning to ACTAGTTGGTCAGCTGCGGTCACACACAATTCGG, the PBM binding z-score in [1] was 0.216; in test [2], 0.737; in test [3] it was 1.43; in test [4] it was 0.671; in [5] it was 0.37; in test [6], 0.527. The PBM binding z-score in [7] was 0.606; in [8] it was 0.528; in test [9], -0.0871; in [10], 0.128; in test [11] it was 1.11; in test [12], 1.54. In addition, the PBM binding z-score in test [13] is 0.929; in [14], 0.572; in [15] it was 0.275; in test [16], 1.27; in [17], 0.281; in test [18], 1.42. Also, the PBM binding z-score in test [19] was 0.564; in test [20] it was 2.26.
For the sequence CAAACTAGGTCAAGGTCCAAGTCGGTTTGTGCCA, the PBM binding z-score is 3.75 in test [1]; 2.44 in test [2]; 0.225 in test [3]; 1.55 in [4]; -0.00943 in test [5]; 5.05 in test [6]. Moreover, the PBM binding z-score turned out to be 8.9 in [7]; 7.5 in test [8]; 6.37 in [9]; 7.89 in test [10]; 8.66 in test [11]; 8.37 in test [12]. Further, the PBM binding z-score in test [13] was 3.91; in test [14], 1.65; in test [15], 2.64; in test [16] it was 1.63; in test [17], -0.0807; in test [18], 2.31. The values for the PBM binding z-score in test [19] and in [20] were 0.849 and 4.18, respectively.
